Screens as filed in PubChem BioAssay.
NALP3 yeast inh – NALP3 inhibition in yeast; AID 2825; Yeast reconstituted NLRP3/ASC/caspase-1, beta-gal luminescence, 24 h; inhibition, % at 10 µM; hit rate 0.39% among 330,000;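 active = inhibition of 50% or more; inactive = inhibition below 50%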
PfHsp90 set2 – inhibits growth of yeast expressing Plasmodium falciparum Hsp90; S. cerevisiae expressing PfHsp90, BacTiter-Glo ATP, 48 h; yeast lacking PDR1 and PDR3 efflux regulators; inhibition, % at 9.4 µM; hit rate 0.32% among 310,000; AID 504621;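 active = every replicate shows inhibition above about 80%, whatever the replicate mean, limit read from the data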
tim10-1 inh – growth inhibitors of tim10-1 mutant yeast. S. cerevisiae tim10-1 ts strain growth, BacTiter-Glo, 24 h. inhibition, % at 20 µM. hit rate 2.2% among 330,000. AID 463190;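 active = inhibition of at least 40%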;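 note: mutant grown at 25 °C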
tim23-1 inh – growth inhibitors of tim23-1 mutant yeast. inhibition, % at 20 µM. hit rate 1.3% among 330,000. S. cerevisiae tim23-1 growth, BacTiter-Glo luminescence, 24 h. AID 463212;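 active = growth inhibition of the mutant yeast at or above 50%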;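 note: temperature-sensitive mutant grown at 25 °C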
TIM10 inh – TIM10 yeast growth inhibition | S. cerevisiae TIM10 strain growth, BacTiter-Glo luminescence, 24 h | inhibition, % at 10 µM | hit rate 1.4% among 330,000 | AID 463195;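 active = inhibition of 40% or more at the single tested concentration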;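 note: wild-type TIM10 isogenic control strain grown at permissive 25 °C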
tim10-1 confirm – confirmation of tim10-1 mutant yeast growth inhibitors. shares compounds with tim10-1 inh. S. cerevisiae tim10-1 ts strain growth, BacTiter-Glo, 24 h. inhibition, % at 20 µM. hit rate 56% among 7,400;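 active = inhibition of yeast growth at or above a set limit in either of two repeat tests at 20 µM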;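 note: tim10-1 mutant grown at permissive 25 °C to find synthetic lethal compounds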
Of the large screens only hits and unclear results are named; the others gave an inactive call (follow-up assays come after a bar, where shown). Only some compounds are listed: those with a hit (about 3.7% of all), similar ones and a draw of the others.

CO/N=C/c1ccc(N2CCN(C(=O)c3cccc(C(F)(F)F)c3)CC2)c([N+](=O)[O-])c1	tim10-1 inh 41 | tim10-1 confirm inactive
Cc1ccc(C(c2cc(Br)ccc2O)N2CCSCC2)cc1 (stereo not given)	none
CC(=O)c1ccc(NS(=O)(=O)c2ccc(-c3cnc(C4CC4)o3)cc2)cc1	none
Cc1cc(C)n(C(=O)/C(C#N)=N/Nc2cc(Cl)cc(Cl)c2)n1	tim10-1 inh 47 | tim10-1 confirm 56
Nc1ccccc1SCCS(=O)(=O)c1ccc(Cl)cc1	none
CC1=NN(c2ccc(C)cc2)C(=O)/C1=C\C=C\c1ccccc1	none
Nc1c(C(=O)NCc2ccc(Cl)cc2)sc2nc3c(c(C(F)(F)F)c12)CCC3	tim10-1 inh 46 (no result: PfHsp90 set2) | tim10-1 confirm inactive
CN1[C@@H]2CCC[C@H]1CC(NC(=O)c1nn(C)c3ccccc13)C2 (stereo not given in full)	none
CN(Cc1ccccc1)C(=O)c1ccc(NC(=O)Cc2ccc(NC(=O)C3CCN(S(=O)(=O)c4cccc([N+](=O)[O-])c4)CC3)cc2)cc1	none (no result: NALP3 yeast inh, tim10-1 inh, tim23-1 inh, TIM10 inh)
CCc1noc(C)c1C(=O)Nc1nc(-c2ccc(F)cc2)c(C)s1	none
CCC(c1nnnn1CCOC)N1CCN(c2nc3ccccc3s2)CC1 (stereo not given)	none
Cc1ccc2nc(NC(=O)C3CCN(S(=O)(=O)c4cccs4)CC3)sc2c1	tim10-1 inh 42 | tim10-1 confirm inactive
CC(NC(=O)c1nn(C)c2c1CS(=O)(=O)c1ccccc1-2)c1ccccc1 (stereo not given)	none
CCOC(=O)c1c(C)[nH]c(C)c1C(=O)COC(=O)c1cc2ccccc2cc1O	tim10-1 inh 47.3 | tim10-1 confirm inactive
NC(=S)Nc1cccc2cccnc12	none
CCCCc1cc(=O)oc2cc(OCC(=O)NCc3ccccn3)ccc12	tim10-1 inh 48 | tim10-1 confirm inactive
COc1ccccc1N1CCN(C(=O)CCCN2C(=O)c3cccc4cccc(c34)C2=O)CC1	tim10-1 inh 45 | tim10-1 confirm inactive
O=C(CN1C(=O)NC2(CCCC2)C1=O)OCCOc1ccc(Br)cc1	none
Cc1ccc(NC(=O)CN(C)C(=O)CNC(=O)c2cccs2)cc1	none (no result: PfHsp90 set2)
CSc1nc2nccc(/C=C\c3ccccc3)n2n1	tim10-1 inh 53 | tim10-1 confirm 38
COc1cccc2[nH]c3c(N4CCN(Cc5ccc6c(c5)OCO6)CC4)ncnc3c12	none (no result: PfHsp90 set2)
CCCN1C(=O)c2ccc(C(=O)Nc3cc(C)ccc3O)cc2C1=O	tim10-1 inh 44 | tim10-1 confirm inactive
CCc1ccccc1NC(=S)N1CCCCCC1	none
Cc1cccc(NC(=O)CSc2nc3ccccc3c3nc(CCc4c(C)n[nH]c4C)nn23)c1	tim10-1 inh 41.4 (no result: PfHsp90 set2) | tim10-1 confirm inactive
COc1ccc(C)cc1NC(=O)c1cc(S(=O)(=O)N2CCCCC2)ccc1N1CCOCC1	none
CCOC(=O)C1(CCc2ccccc2)CCN(C(=O)CCc2cnn(C)c2)CC1	tim10-1 inh 42 | tim10-1 confirm 30
COc1ccc(N2CCN(Cc3nc(N)nc(N4CCCc5ccccc54)n3)CC2)cc1	tim10-1 inh 40 | tim10-1 confirm inactive
CC[C@@H]1CC=C[C@H]2[C@H]1C(=O)N(Cc1ccccc1)[C@H]2c1ccoc1	tim10-1 inh 77 (no result: PfHsp90 set2) | tim10-1 confirm 73
CC(=O)Nc1ccc(NC(=O)C(C)Oc2ccccc2C(=O)NCc2ccccc2)cc1 (stereo not given)	none (no result: PfHsp90 set2)
C=C1CCC[C@]2(C)C[C@H]3OC(=O)C(CNCC(C)C)[C@H]3CC12 (stereo not given in full)	tim10-1 inh 42 | tim10-1 confirm 36
CC(Cl)C(=O)NC(=O)NC12CC3CC(CC(C3)C1)C2 (stereo not given)	tim10-1 inh 42 | tim10-1 confirm inactive
O=c1[nH][nH]c(-c2ccccc2)c1C=Nc1ccc(C(F)(F)F)cc1	none (no result: PfHsp90 set2)
CCN(CC)C(=S)SCC(=O)Nc1nc(-c2ccccc2)c(-c2ccccc2)o1	tim10-1 inh 40.7 | tim10-1 confirm inactive
CC12CCC(C(=O)C1)C1(C)CCCC(=O)C21 (stereo not given)	none (no result: NALP3 yeast inh, tim10-1 inh, tim23-1 inh, TIM10 inh)
C=CCn1c(CNS(=O)(=O)c2ccc(Br)cc2)n[nH]c1=S	none
CC(=O)Nc1cccc(NC(=O)c2cc([N+](=O)[O-])ccc2N2CCCCC2)c1	none
Clc1ccccc1-c1nn2c(-c3ccncc3)nnc2s1	tim10-1 inh 43 (no result: PfHsp90 set2) | tim10-1 confirm 43
O=C(NC(=S)N1CCCCCC1)c1ccc(Cl)cc1Cl	tim10-1 inh 48 | tim10-1 confirm 30
CCOC(=O)/C(C#N)=C1\SS/C(=C(/C#N)C(=O)OCC)S1	tim10-1 inh 41 (no result: PfHsp90 set2) | tim10-1 confirm 36
Cc1cccc(CN2C(=O)/C(=C\c3ccc(C(=O)NCCN4CCOCC4)cc3)Sc3ccccc32)c1	tim10-1 inh 42 | tim10-1 confirm inactive
O=c1ccn([C@@H]2O[C@H](CNCC3=Cc4cc(O)ccc4OC3)[C@@H](O)[C@H]2O)c(=O)[nH]1	none (no result: NALP3 yeast inh, tim10-1 inh, tim23-1 inh, TIM10 inh)
O/N=C/c1ccc(OCc2ccccc2F)c(Cl)c1	tim10-1 inh 41 | tim10-1 confirm inactive
O=C(O)c1ccccc1-c1cc2ccccc2[nH]1	none
Cc1cnc(NC(=O)c2cccc(S(=O)(=O)N3CCOCC3)c2)s1	none
CC1=NN(c2ccc(Cl)cc2)C(=O)C1	tim10-1 inh 47 | tim10-1 confirm inactive
CS(=O)(=O)N(CC(=O)Nc1cccc([N+](=O)[O-])c1)c1ccccc1	none
COc1ccc(C(=O)NNC(=S)NC(=O)c2cc(-c3ccccc3)nc3ccccc23)cc1	none
O=C(CN1C(=O)NC2(CCc3ccccc32)C1=O)c1cccs1 (stereo not given)	none
CC(C)c1ccc(/C=C/C(=O)N2CCCCCC2)cc1	tim10-1 inh 43 | tim10-1 confirm inactive
COc1ccc(-c2cc(C(=O)Nc3cc(S(=O)(=O)N4CCOCC4)ccc3N3CCOCC3)c3ccccc3n2)cc1	none
Cc1cccc(Sc2ccc([N+](=O)[O-])cc2[N+](=O)[O-])n1	tim10-1 inh 43.7 | tim10-1 confirm inactive
O=C(COC(=O)C1CCN(c2ccc(C(F)(F)F)cn2)CC1)NC1CCCCC1	none
Cc1sc(NC(=O)c2ccco2)c(C(c2cccnc2)N2CCCC2)c1C (stereo not given)	tim10-1 inh 52 (no result: PfHsp90 set2) | tim10-1 confirm 45
CSC1=NC(C)(C)C=C(/C=C/c2ccc(Cl)cc2)N1	tim10-1 inh 43 | tim10-1 confirm inactive
Cc1ccccc1C(=O)NNC(=S)NC(=O)c1ccc(Cl)cc1Cl	none
Cc1ccc(Nc2nc(N)nc(CN3CCN(c4ccccc4)CC3)n2)cc1Cl	tim10-1 inh 45 | tim10-1 confirm inactive
NNC(=O)c1ccc(COc2ccc3ccccc3c2)o1	tim10-1 inh 42 | tim10-1 confirm inactive
O=C(Cc1ncc(C(F)(F)F)cc1Cl)N1CCN(c2ccc(F)cc2)CC1	none
O=C(C/C=N/OCc1ccc(Cl)cc1Cl)c1ccccc1	none
